Reference: PubChem BioAssay (NCI)
This is part of a sample that, as a whole, favours compounds with a hit. Of some 79,000 tested, about 15% had one in any assay. Calls of active or inactive are those of the source. No stated cut-off is given here; in the data, active means growth inhibition above about 70%; inactive means the rest.

Experiments:
[1] = NCI Yeast Anticancer Drug Screen. Data for the rad50 strain (AID 155);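 further: 0% = growth of vehicle-only cultures of the same strain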; conditions: S. cerevisiae rad50 strain growth inhibition; at 50.0 µM; hits give high values
How it was run: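 Relative growth inhibition (compound vs vehicle) was measured in yeast with a defined repair-gene alteration.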

[2] = NCI Yeast Anticancer Drug Screen. Data for the mec2-1 strain (AID 157); conditions: S. cerevisiae mec2-1 strain, at 50.0 µM, hits give high values
How it was run: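 Strain: mec2-1 (DNA repair/cell cycle alteration). Compound exposure, then growth measured; inhibition expressed relative to vehicle.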

[3] = NCI Yeast Anticancer Drug Screen. Data for the sgs1 mgt1 strain (AID 161);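 further: 0% = growth of cultures given vehicle only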; conditions: S. cerevisiae sgs1 mgt1 strain, at 50.0 µM, hits give high values
How it was run: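 Inhibition of yeast growth, normalised to vehicle-treated controls, is reported for a strain bearing genetic alterations in DNA damage repair.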

[4] = NCI Yeast Anticancer Drug Screen. Data for the cln2 rad14 strain (AID 165);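 further: 0% = growth equal to vehicle treated cultures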; conditions: S. cerevisiae cln2 rad14 strain, at 50.0 µM, hits give high values
How it was run: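 Compounds are applied to the cln2 rad14 yeast strain, and growth is then compared with that of vehicle-treated cultures to give inhibition.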

[5] = NCI Yeast Anticancer Drug Screen. Data for the bub3 strain (AID 167); conditions: S. cerevisiae bub3 mutant strain, at 50.0 µM, hits give high values
How it was run: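 Screening used yeast with an engineered genetic alteration affecting cell cycle control. Compound-exposed cultures were compared with vehicle cultures, and reduced growth was taken as inhibition.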

[6] = NCI Yeast Anticancer Drug Screen. Data for the mlh1 rad18 strain (AID 175); conditions: S. cerevisiae mlh1 rad18 strain growth inhibition; at 50.0 µM; hits give high values
How it was run: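 Read-out is yeast growth inhibition, calculated against vehicle-only controls. The compound was applied to a strain engineered with DNA damage repair alterations.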

Measured: growth inhibition

CC(=O)OC1CCC2(C)C(CCC3C2CCC2(C)C(c4cccc(=O)o4)CCC32)C1 (stereo not drawn)
inactive: [1] 22.5% | [2] 8.9% | [3] 11.4% | [4] 14.8% | [5] 0.35% | [6] 2.3%

C=CC(CO)N1CCCCC1 (stereo not drawn)
inactive: [1] -9.15% | [2] 24.6% | [3] -1.05% | [4] -8.9% | [5] -19.2% | [6] 13.9%

CN(C)c1ccc(SSc2ccc(N(C)C)cc2)cc1
inactive: [1] -6.9% | [2] -20.6% | [3] 3.2% | [4] -3.9% | [5] 6.55% | [6] 1.25%

CCOC(C)C1C2CCCCC21 (stereo not drawn)
inactive: [1] 2.1% | [2] 0.75% | [3] 6.2% | [4] -54% | [5] 4.85% | [6] 8.75%

CC1CC(=O)Nc2ncnc(N)c21 (stereo not drawn)
inactive: [1] -25.1% | [2] -2.45% | [3] 2.3% | [4] -4.7% | [5] 5.3% | [6] -9%

CCN(CC)CCOC(=O)c1ccc(Cl)c(Cl)c1
inactive: [1] 13.8% | [2] -5.9% | [3] 19.9% | [4] -46.3% | [5] -6.6% | [6] -9.4%

OC(CNc1ccc(Cl)cc1)CN1CCOCC1 (stereo not drawn)
inactive: [2] 15.2% | [3] 14.9% | [4] -1.05% | [5] -3.7% | [6] 42%
active: [1] 77.7%

CC1(C)OC(=O)C=C(O)O1.CC1(C)OC(=O)C=C(O)O1.CCO.Oc1ccc2c(c1)CCC2.[Ti]
inactive: [1] -15.7% | [2] -13.5% | [3] -29.1% | [4] 20.4% | [5] -5.05% | [6] 6.75%

CC(C)(C)OC(=O)Cc1ccc2c(ccn2Cc2ccccc2)c1
inactive: [1] -26.2% | [2] -29.6% | [3] -10.9% | [4] -22.1% | [5] 4.65% | [6] -20%

CC(=O)OC1C=CC2Oc3ccc(C)cc3C1(C)O2 (stereo not drawn)
inactive: [1] 12.8% | [2] -4.05% | [3] 14.4% | [4] 28.2% | [5] 23.6% | [6] 34.9%

CCOC(=O)NC(=S)C1=C(N2CCOCC2)CCC1
inactive: [1] -16.1% | [2] -34.4% | [3] 1.95% | [4] 7.25% | [5] -28.4% | [6] 6.45%

C=C1C(=O)OC2/C=C(\C)C(O)CC(O)C(C)(O)CC(OC(=O)/C(C)=C/C)C12 (stereo not drawn)
inactive: [1] -0.7% | [2] -25.2% | [3] -10.4% | [4] 14.1% | [5] 6.5% | [6] -10.8%

CCN=C1SCCCS1
inactive: [1] -8.8% | [2] -22.8% | [3] -13.4% | [4] -19.5% | [5] -15.9% | [6] -14.8%

COc1cc([C@@H]2c3cc4c(cc3[C@](C)(O)[C@H]3COC(=O)[C@H]23)OCO4)cc(OC)c1OC
inactive: [1] 19.7% | [2] 10.4% | [3] 14.1% | [4] 22.8% | [5] 19.1% | [6] 11%

COc1cc(C(C#N)NNC(=O)Cc2ccccc2)cc(OC)c1OC (stereo not drawn)
inactive: [1] -18.9% | [2] -54.1% | [3] -53.9% | [4] 18.5% | [5] -45.8% | [6] -49.8%

Cc1ccc(C)c(N2C(=O)C(=O)C(c3nc4ccccc4o3)/C(=N/N)C2=O)c1 (stereo not drawn)
inactive: [1] -18.8% | [2] 34% | [3] 14.2% | [4] -17% | [5] 5.25% | [6] -17.8%

NC(=O)C1CC(O)CN1C(=O)c1cccnc1 (stereo not drawn)
inactive: [1] 11.2% | [2] 19.8% | [3] 15.3% | [4] -7% | [5] 8.9% | [6] 5.35%

COc1cc2c(cc1OC)C1CCN3C(=O)CCC3[N+]1(C)CC2 (stereo not drawn)
inactive: [1] 46.6% | [2] -1.05% | [3] 28.9% | [4] -4.3% | [5] 3.2% | [6] 8.7%
